Compound activity: PubChem, several laboratories
C1s block: blocks human complement C1s protease activity | purified C1s, fluorogenic AMC substrate, pooled mixtures | mean inhibition % of two 10-compound mixtures (hits give high values), % at 5 µM (by protocol) | actives 0.16% (n = 62,000) | AID 538;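 active means inhibition above 20% in each of the two 10-compound mixture wells holding the compound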;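 further: 0% = enzyme wells lacking compound mixture and 100% = no-enzyme blank wells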
Cathepsin G inh: cathepsin G (human) inhibition; P08311; AID 581; purified enzyme, AMC-tetrapeptide fluorescence, pooled mixtures; actives 0.2% (n = 62,000); inhibition, % at 5 µM (by protocol);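 active means inhibition above 20% in each of the two mixture wells holding the compound; inactive means inhibition of 20% or less in either well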;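 further: 0% = enzyme control without mixture and 100% = blank lacking enzyme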
BAP1 block: human BAP1 deubiquitinase inhibition; AID 436; actives 0.48% (n = 72,000); activity remaining (% of control), % at 20 µM; recombinant BAP1, Ub-AMC hydrolysis fluorescence kinetic; hits give low values;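 active means activity remaining at or below 50% of control, provided the compound also passes the data quality filters; inactive means the rest, including low values that fail the filters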;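 further: 100% = DMSO wells rate and 0% = substrate alone blank rate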
Target sequence (Q92560 whole entry, looked up): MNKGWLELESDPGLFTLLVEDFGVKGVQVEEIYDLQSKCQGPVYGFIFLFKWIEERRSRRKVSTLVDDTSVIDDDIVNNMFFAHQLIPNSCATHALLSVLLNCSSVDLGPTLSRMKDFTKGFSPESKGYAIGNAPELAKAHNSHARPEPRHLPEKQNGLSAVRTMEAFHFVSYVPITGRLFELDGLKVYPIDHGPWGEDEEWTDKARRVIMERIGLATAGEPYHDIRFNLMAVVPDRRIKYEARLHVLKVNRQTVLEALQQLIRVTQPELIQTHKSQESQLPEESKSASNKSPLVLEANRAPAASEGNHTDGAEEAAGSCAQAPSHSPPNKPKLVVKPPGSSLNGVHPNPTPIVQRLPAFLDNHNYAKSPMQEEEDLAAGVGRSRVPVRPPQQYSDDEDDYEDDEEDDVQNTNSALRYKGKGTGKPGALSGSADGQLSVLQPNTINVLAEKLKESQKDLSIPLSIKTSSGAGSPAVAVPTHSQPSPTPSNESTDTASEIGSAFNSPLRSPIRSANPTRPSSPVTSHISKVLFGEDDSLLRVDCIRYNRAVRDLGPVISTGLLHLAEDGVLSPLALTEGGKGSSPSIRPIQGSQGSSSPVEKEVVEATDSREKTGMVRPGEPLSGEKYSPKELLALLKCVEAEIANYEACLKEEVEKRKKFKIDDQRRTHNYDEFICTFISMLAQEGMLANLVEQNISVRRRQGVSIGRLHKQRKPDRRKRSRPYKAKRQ
FXIIa inh mix: blocks human factor XIIa in pooled compound mixtures. P00748. purified FXIIa, fluorogenic substrate. inhibition, % at 5 µM. actives 0.2% (n = 62,000). AID 684;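 further: 0% = enzyme without compound and 100% = no enzyme blank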
FXIa mix inh: inhibitors of human coagulation factor XIa, pooled mixtures; purified FXIa, fluorogenic substrate; inhibition, % at 5 µM; P03951; actives 0.19% (n = 62,000);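 further: each value is inhibition by a whole ten-compound pool holding the compound; 0% = enzyme with no mixture and 100% = wells lacking enzyme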
Candida biofilm: kills Candida albicans biofilms. C. albicans biofilm + clotrimazole, Alamar Blue. inhibition, % at 6 µM. actives 0.14% (n = 85,000);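 active means inhibition above 20%; inactive means inhibition below 20%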;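 further: preformed 24 hr biofilms exposed to compound for 48 hr; 0% = biofilm without compound and 100% = blank killed by clotrimazole plus chlorhexidine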
The depositor's hits bear a star. An excerpt weighted towards active compounds, which were near 0.8% of everything screened. Unless noted, no stated cut-off is given here; in the data, active means inhibition above about 20% (passing the limit was not always enough); inactive means the rest.

What do the screens show for `COc1ccccc1-c1cc(C(=O)NCc2ccc(Cl)cc2)no1`?
C1s block: -10; Cathepsin G inh: 46*; BAP1 block: 78; FXIIa inh mix: 4; FXIa mix inh: 3; Candida biofilm: 6

How did COc1cc(-c2nnc(SCC(=O)c3cc(C)n(CC4CCCO4)c3C)o2)cc(OC)c1OC (configuration not stated) do in these assays?
C1s block: 22*; Cathepsin G inh: 19; BAP1 block: 104; FXIIa inh mix: 3; FXIa mix inh: 12; Candida biofilm: -1

How did O=C(Oc1ccc(Cl)cc1N1C(=O)CCC1=O)c1ccco1 do in these assays?
C1s block: 26*; Cathepsin G inh: 20; BAP1 block: 97; FXIIa inh mix: 3; FXIa mix inh: 14; Candida biofilm: -3

Results for CCOc1cc2[nH]c(=S)n(CC3CCCO3)c(=O)c2cc1OCC (configuration not stated) ?
C1s block: 22*; Cathepsin G inh: 14; BAP1 block: 85; FXIIa inh mix: 20; FXIa mix inh: 8; Candida biofilm: 1

How did COCCNC(=O)c1noc2c1CCc1cc(OC)ccc1-2 do in these assays?
C1s block: 16; Cathepsin G inh: 50*; BAP1 block: 97; FXIIa inh mix: -14; FXIa mix inh: 5; Candida biofilm: 7

How did CC1=C(/C=C/C(C)=C/C=C/C(C)=C/C(=O)Nc2ccc(O)cc2)C(C)(C)CCC1 do in these assays?
BAP1 block: 37*

Results for CCCCC(=O)Nc1ccc(NC(=O)c2cccnc2)cn1 ?
C1s block: 21*; Cathepsin G inh: 9; BAP1 block: 110; FXIIa inh mix: -15; FXIa mix inh: 6; Candida biofilm: 1

Results for Cc1cc(NC(=O)c2noc3c2CCc2ccccc2-3)n(-c2ccccc2)n1 ?
C1s block: 14; Cathepsin G inh: 59*; BAP1 block: 91; FXIIa inh mix: 11; FXIa mix inh: 17; Candida biofilm: 4

How did O=C(Nc1cccc(F)c1)C1CCN(C(=O)Cc2ccccc2)CC1 do in these assays?
C1s block: -24; Cathepsin G inh: -1; BAP1 block: 95; FXIIa inh mix: 7; FXIa mix inh: 7; Candida biofilm: 4

How did Cc1nn(-c2ccccc2)c2sc(C(=O)OCn3nnc4ccccc4c3=O)cc12 do in these assays?
BAP1 block: 48*

How did COc1cccc(-c2cc(C(=O)NCCN3CCOCC3)no2)c1 do in these assays?
C1s block: 1; Cathepsin G inh: 6; BAP1 block: 102; FXIIa inh mix: 0; FXIa mix inh: 4; Candida biofilm: 1

What do the screens show for `Cc1csc(NC(=O)c2ccco2)n1`?
C1s block: 22*; Cathepsin G inh: 13; BAP1 block: 89; FXIIa inh mix: -20; FXIa mix inh: 9

What do the screens show for `CCN1CCN(CCNC(=O)C2CCCN(Cc3nc(-c4cccc(Cl)c4)oc3C)C2)CC1` (configuration not stated)?
C1s block: -4; Cathepsin G inh: -1; BAP1 block: 92; FXIIa inh mix: 9; FXIa mix inh: 10; Candida biofilm: -7

How did CCCc1cc(=O)[nH]c(Nc2ccc(N3CCCCC3)cc2)n1 do in these assays?
C1s block: -9; Cathepsin G inh: 2; BAP1 block: 116; FXIIa inh mix: 7; FXIa mix inh: 1; Candida biofilm: 7

What do the screens show for `O=C(Nc1nc(-c2cccs2)cs1)c1cccc(S(=O)(=O)N2CCCCCC2)c1`?
C1s block: -42; Cathepsin G inh: -18; FXIIa inh mix: 11; FXIa mix inh: -2; Candida biofilm: 5

Results for O=C(O)c1cn(C2CC2)c2cc(N3CCOCC3)c(F)cc2c1=O ?
Candida biofilm: 10

Results for Cc1ccc(NC(=O)c2noc3c2CCc2ccccc2-3)cc1 ?
Candida biofilm: 7

What do the screens show for `COc1cc2[nH]c(=S)n(CC3CCCO3)c(=O)c2cc1OC` (configuration not stated)?
C1s block: -2; Cathepsin G inh: -5; BAP1 block: 54; FXIIa inh mix: 4; FXIa mix inh: 5; Candida biofilm: 7
